From publication PMC4336329 (PLoS ONE, 2015)
The whole screen tested about 310,000 compounds, of which about 14,000 (4.5%) showed an effect of 50% or more. Effects have a minus sign here. The list comes from a sample in which strong results are over-represented; it also holds similar structures and randomly drawn compounds.

Target: human ether-à-go-go-related gene (hERG) potassium channel (human, UniProt Q12809)
Assay: primary screen, population patch clamp on CHO cells stably expressing hERG; higher = less effect of the substance
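Further: peak tail current of the secondary pulse compared with the same well before compound.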

Sequence of human ether-à-go-go-related gene (hERG) potassium channel (Q12809 whole entry, looked up): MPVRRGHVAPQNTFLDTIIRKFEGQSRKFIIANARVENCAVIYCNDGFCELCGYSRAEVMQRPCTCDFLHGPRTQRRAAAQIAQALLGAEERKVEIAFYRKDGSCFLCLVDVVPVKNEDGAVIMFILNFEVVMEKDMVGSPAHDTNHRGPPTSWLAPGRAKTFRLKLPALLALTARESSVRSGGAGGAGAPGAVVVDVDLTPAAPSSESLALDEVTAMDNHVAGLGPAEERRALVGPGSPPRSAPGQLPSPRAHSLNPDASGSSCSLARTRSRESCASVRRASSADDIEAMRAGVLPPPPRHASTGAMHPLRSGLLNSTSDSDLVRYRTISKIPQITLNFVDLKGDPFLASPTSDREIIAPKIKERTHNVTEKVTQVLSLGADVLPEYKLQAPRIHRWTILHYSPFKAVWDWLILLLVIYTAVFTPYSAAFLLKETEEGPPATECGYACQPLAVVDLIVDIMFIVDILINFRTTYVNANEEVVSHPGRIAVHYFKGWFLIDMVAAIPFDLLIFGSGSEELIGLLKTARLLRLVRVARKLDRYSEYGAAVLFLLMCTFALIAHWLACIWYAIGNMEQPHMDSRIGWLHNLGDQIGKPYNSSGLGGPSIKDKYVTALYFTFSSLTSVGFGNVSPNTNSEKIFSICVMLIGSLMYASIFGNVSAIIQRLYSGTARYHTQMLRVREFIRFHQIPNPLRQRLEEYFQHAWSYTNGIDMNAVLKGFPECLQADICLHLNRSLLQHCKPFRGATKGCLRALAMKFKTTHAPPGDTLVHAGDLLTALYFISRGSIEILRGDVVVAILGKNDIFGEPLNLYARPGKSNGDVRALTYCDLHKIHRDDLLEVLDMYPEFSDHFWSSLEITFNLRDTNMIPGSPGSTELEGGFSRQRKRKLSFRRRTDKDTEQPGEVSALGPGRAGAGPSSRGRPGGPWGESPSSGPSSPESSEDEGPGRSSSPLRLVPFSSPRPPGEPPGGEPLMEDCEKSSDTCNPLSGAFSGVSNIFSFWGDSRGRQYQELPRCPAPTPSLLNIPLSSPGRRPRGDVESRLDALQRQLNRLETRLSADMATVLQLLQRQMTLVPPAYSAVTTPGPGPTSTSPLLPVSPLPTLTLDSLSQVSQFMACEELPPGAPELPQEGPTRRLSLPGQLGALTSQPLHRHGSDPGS

| Structure (SMILES) | hERG current change (%, negative = inhibition) at 10uM [%] |
| --- | --- |
| Cc1ccccc1C(=O)N1CCC(C(=O)N(C)CCOc2ccccc2)CC1 | 9.06 |
| O=C(NCCCN1CCN(c2ccccc2F)CC1)C1CCN(S(=O)(=O)c2cccs2)CC1 | -60.6 |
| CCn1cc(/C=C(\NC(=O)c2ccccc2OC)C(=O)NCCCN2CCOCC2)c2ccccc21 | -7.61 |
| O=C(NCCOc1ccccc1)c1cc(C(=O)NCCOc2ccccc2)cc([N+](=O)[O-])c1 | -15.2 |
| COc1ccccc1C1CCN(Cc2c(C)[nH]c3ccccc23)CC1 | -64.4 |
| O=C(Cc1ncn[nH]1)NCCc1ccccc1 | -3.77 |
| Cc1cccc(CSc2ccc(S(=O)(=O)N3CCCC3)cn2)c1 | 5.24 |
| COc1ccc(C)cc1N(C(=O)COc1cccc(F)c1)c1nc2ccccc2s1 | -27.2 |
| O=C(CN1C(=O)c2ccccc2C1=O)Nc1ccc(S(=O)(=O)N2CCOCC2)cc1 | -16.9 |
| O=S(=O)(NCC1CCN(S(=O)(=O)c2ccccc2)CC1)c1ccccc1 | -9.78 |
| Cc1cccc(-c2ncc(CN3CCN(C4CCCC4)C(CCO)C3)cn2)c1 (stereo not shown) | -46.7 |
| Br.CCn1c(=N)n(CC(=O)c2cccc([N+](=O)[O-])c2)c2ccccc21 | 12.1 |
| Oc1ccc(N2CCN(Cc3ccc(OCCCN4CCCCC4)cc3)CC2)cc1 | 5.11 |
| CC(C)(C)NCC(O)(c1ccc(Cl)cc1)c1ccc(Cl)cc1 | -13.8 |
| Cc1ccc2c(c1)CC1(CN2C)C(=O)NC(=O)N(CCc2ccccc2)C1=O (stereo not shown) | -15.2 |
| Cc1cc(Nc2cccc([N+](=O)[O-])c2)c2ccccc2n1 | -76.9 |
| Cc1cc(C(=O)N/N=C/c2ccc(-c3cccc(Cl)c3)o2)n[nH]1 | 11.3 |
| COC(=O)[C@H](Cc1ccccc1)NC(=O)N1CCN(Cc2ccccc2)CC1 | -58.6 |
| Cc1ccc(C)c(Nc2ccc(C(=O)NCCc3ccccc3)cn2)c1 | -20.9 |
| O=C(CN1C(=O)C2C3C=CC(C4CC34)C2C1=O)Nc1cccc2ncccc12 (stereo not shown) | 0.881 |
| CCCSc1nc2c(c(=O)[nH]c(=O)n2C)n1C | 2.58 |
| CC(NC(=O)C12CC3CC(C1)CC(n1cncn1)(C3)C2)C12CC3CC(CC(C3)C1)C2 (stereo not shown) | -61.9 |
| CCOC(=O)C1CCCN(C(=O)c2ccc([N+](=O)[O-])cc2)C1 (stereo not shown) | -14.4 |

| Structure (SMILES) | hERG current change (%, negative = inhibition) at 10uM [%] |
| --- | --- |
| Cc1ccc(CN2CCN(Cc3ccncc3)CC2CCO)o1 (stereo not shown) | -8.3 |
| Cc1ccc(C[n+]2c(-c3ccc(C)cc3)cc(-c3ccc(C)cc3)cc2-c2ccc(C)cc2)cc1.[O-][Cl+3]([O-])([O-])[O-] | -75.6 |
| CC1(C)CC(N2CCCC2)=CC(=[N+]2CCCCCC2)C1.[I-] | -8.68 |
| COCc1c(C(=O)N2CCN(c3ccc(C(F)(F)F)cn3)CC2)oc2ccccc12 | -23.7 |
| Cc1nn2c(C(F)(F)F)c3c(nc2c1-c1ccccc1)CCC3 | 19.1 |
| CC(C)C(=O)Nc1ccc(NC(=O)c2ccc3c(c2)OCO3)cc1 | 10.2 |
| COc1ccc2c(c1OC)C(=O)OC2c1c(O)nc(SC)n(-c2ccccc2)c1=O (stereo not shown) | -2.74 |
| O=C(CNS(=O)(=O)c1ccccc1)NCC(=O)OCc1ccc(C(=O)c2ccccc2)cc1 | -61.6 |
| CCCN(C(=O)CSc1nc2ccccc2n1CC)C1CCS(=O)(=O)C1 (stereo not shown) | 2.29 |
| Cc1cc(C(=O)O)c(S(C)(=O)=O)s1 | -1.18 |
| COc1ccc(C2CC(=O)C3=C(C2)Nc2ccccc2N(C(C)=O)C3c2ccco2)cc1 (stereo not shown) | -35.8 |
| Cc1ccc(SC[C@H](C)CN2CC[C@H](NC(=O)OCc3ccccc3)CCC2=O)cc1 | -41.6 |
| Cc1ccc(S(=O)(=O)NNC(=S)Nc2c(Cl)cccc2Cl)cc1 | 16.8 |
| O=C(NCCN1CCOCC1)C1CC(=O)N(c2ccc(F)c(Cl)c2)C1 (stereo not shown) | -3.45 |
| Cc1ccc(COC(=O)c2cc(S(=O)(=O)N3CCCCC3)ccc2N2CCOCC2)cc1 | -13.9 |
| Cc1cc(=O)[nH]c(SCC(=O)Nc2nc(-c3ccccc3)c(-c3ccccc3)o2)n1 | 3.76 |
| Cc1cc(C)c(/C=C(\C#N)S(=O)(=O)c2ccccc2)[nH]1 | 11 |
| COc1ccc(CNCCc2c[nH]c3ccccc23)c(OC)c1OC.O=C(O)C(=O)O | -7.44 |
| CN1c2ccsc2/C(=N/NC(=O)c2c(F)cccc2F)CS1(=O)=O | 4.31 |
| Cc1ccc(CS(=O)(=O)Cc2ccc(C(=O)NCCCN3CC(C)CC(C)C3)o2)cc1 (stereo not shown) | -60.2 |
| COc1ccc(C(=O)NCCSCc2ccccc2)cc1OC | -5.31 |
| CC(C)Cc1ccc(CN2CCCC(NC(=O)c3ccoc3)C2)cc1 (stereo not shown) | -70.9 |
| COc1cccc(-n2nc(C(=O)N3CCN(Cc4ccccc4)CC3)c3ccccc3c2=O)c1 | -50.3 |
